Screens deposited in PubChem by several laboratories.
PP1 inh = PP1-alpha phosphatase inhibitors, primary screen, counter-screen for PP5 inhibitor project, biochemical, fluorescence, OMFP substrate, single point. Serine/threonine-protein phosphatase PP1-alpha catalytic subunit (Homo sapiens), P62136. purified PP1alpha. inhibition, % at 6.7 µM. 0.9% of 320,000 active. AID 2235, 2010;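 active = inhibition above the mean inhibition of all tested compounds plus 3 SD, computed separately for each screening campaign, cut at about 15% in these data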
NadD block = inhibitors of S. aureus NadD, primary screen, biochemical, colorimetric, uHTS. purified NadD enzyme, colorimetric absorbance read-out. inhibition, % at 20 µM. AID 602399, 2012. Nicotinate-nucleotide adenylyltransferase NadD (Staphylococcus aureus N315). 0.78% of 360,000 active; in the data active = inhibition above about 26%
Exocytosis inh = LAMP-1 surface exposure blockers, TALL-104 cells – cell-based, flow cytometry, MLPCN library, primary screen. TALL-104 LAMP-1 surface exposure; cells stimulated with thapsigargin and PMA. inhibition, % at 10 µM. 0.66% of 360,000 active;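 active = inhibition above about 55%, limit read from the data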
GRK2 aptamer HTS = compounds blocking aptamer binding on GRK2 – biochemical, human GRK2, bead flow cytometry, HTS, primary screen; 0.59% of 330,000 active; inhibition of aptamer binding, % at 10 µM; AID 488847, 2010; Beta-adrenergic receptor kinase 1 (Homo sapiens), P25098; FAM-aptamer displacement from GRK2;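 active = inhibition of aptamer binding above 40%, roughly 3 SD of noise, on plates passing a quality check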;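 also: median bead fluorescence of bound FAM aptamer so fluorescent compounds give negative values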
Target sequence (P25098 whole entry, looked up): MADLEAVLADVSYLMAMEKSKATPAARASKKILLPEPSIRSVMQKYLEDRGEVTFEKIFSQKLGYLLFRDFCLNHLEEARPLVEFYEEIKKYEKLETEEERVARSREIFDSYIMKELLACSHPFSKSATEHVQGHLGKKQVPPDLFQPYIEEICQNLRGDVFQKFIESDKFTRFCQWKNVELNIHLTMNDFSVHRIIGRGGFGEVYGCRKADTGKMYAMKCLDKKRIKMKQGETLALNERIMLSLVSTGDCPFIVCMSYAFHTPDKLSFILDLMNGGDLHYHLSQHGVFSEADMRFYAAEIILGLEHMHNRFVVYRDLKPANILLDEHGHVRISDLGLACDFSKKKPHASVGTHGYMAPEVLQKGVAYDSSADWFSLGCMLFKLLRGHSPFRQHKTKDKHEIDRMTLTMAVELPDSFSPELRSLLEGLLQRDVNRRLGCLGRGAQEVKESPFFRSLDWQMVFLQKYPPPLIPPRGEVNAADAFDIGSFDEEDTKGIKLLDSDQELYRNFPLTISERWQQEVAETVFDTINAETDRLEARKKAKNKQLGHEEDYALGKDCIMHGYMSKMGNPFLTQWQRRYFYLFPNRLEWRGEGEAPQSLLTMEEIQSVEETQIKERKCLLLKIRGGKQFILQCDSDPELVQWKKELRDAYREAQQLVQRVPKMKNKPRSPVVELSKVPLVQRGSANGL
B2AR ag = beta2AR agonists driving receptor internalization, primary screen, cell-based, FAP fluorogen, flow cytometry. Beta-2 adrenergic receptor (Homo sapiens), P07550. AID 504454, 2011. response, % (test concentration not listed). 0.43% of 340,000 active. Am2.2-beta2AR cells;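 active = response above a set limit, near 3 SD of response in nonfluorescent compounds, cut at about 42% in these data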
NadD inh conf = inhibitors of S. aureus NadD, confirmation, biochemical, colorimetric, single concentration. shares compounds with NadD block. purified S. aureus NadD, colorimetric enzyme assay. inhibition, % at 20 µM. 13% of 2,000 active. AID 624309, 2012; in the data active = inhibition mostly above about 42%, no sharp cut-off; inactive = mostly below about 42%
Starred values were filed as active, the others as inactive; · = no result shown. In the library only some 2.9% were active in any assay of this set; here they are far more common.

SMILES	PP1 inh	NadD block	Exocytosis inh	GRK2 aptamer HTS	B2AR ag	NadD inh conf
O=C(O)c1cccc(NC(=S)N/N=C/c2ccccc2OCc2ccc(Br)cc2)c1	17*	45*	-5	0	40	64*
CC(C)(C)c1ccc(C(=O)N2[C@H](COCc3ccccc3)C=CS2(=O)=O)cc1	·	-5	0	·	·	·
C=CCN1CCc2nc(N)sc2CC1	·	30*	3	·	1	21
CC(NC(=O)C(c1ccccc1)c1ccccc1)C(=O)N1CCCCC1 (centres undefined)	0	0	-1	2	7	·
CCOC(=O)C1=C(O)/C(=C/c2ccc(CNC(=O)C(=O)Nc3ccc(C)cc3)o2)N=C1C	0	46*	-3	0	75*	6
COC(=O)c1ccc(CC(=O)c2c(C)cc(O)cc2O)o1	3	5	-2	7	7	·
C=CCn1c(SCC(=O)NCC2CCCO2)nnc1-c1ccccc1 (centres undefined)	0	5	12	1	8	·
O=C(Nc1ccc(Cl)cc1)Nc1ccc(N2CCCC2)c(S(=O)(=O)Nc2ccccc2Cl)c1	17*	33*	8	0	17	22
Cc1ncc([N+](=O)[O-])n1CCO	1	-4	1	1	-1	·
CC(C)C[C@@H](CN1CCC[C@@H]1CN1C(=S)NC[C@@H]1Cc1ccc(O)cc1)N1C[C@H](Cc2ccc(O)cc2)N(CC2CCCCCC2)C1=S	·	44*	33	·	·	28
Cc1cc(O)c(-c2cc(C(=O)Nc3sc4c(c3C(=O)NCc3ccco3)CCC4)[nH]n2)cc1C	10	36*	0	0	8	-1
Cc1cccn2c(=O)c3cc(C(N)=S)c(=N)n(CCCOC(C)C)c3nc12	10	52*	6	2	71*	2
Cc1cccc(-n2nc3c(c2NC(=O)c2ccc(Br)o2)CSC3)c1	12	44*	6	0	1	65*
Nc1sc(Cc2ccccc2)cc1C(=O)c1c(-c2ccccc2)[nH]c2ccccc12	·	·	17	·	·	·
CCCCCOc1ccc(/C=c2\sc3nc(=O)c(-c4ccccc4)nn3c2=O)cc1OC	-3	7	0	0	6	·
Cc1nc(C(=O)O)cc([N+](=O)[O-])c1C	·	-3	8	·	·	·
Cc1csc(NC(=O)c2cc(-c3ccco3)nc3ccccc23)n1	10	75*	0	11	0	53*
CCOC(=O)CC[C@H](NC(=O)Cn1cnc(C(=O)Nc2ccc(C)c(C)c2)n1)C(=O)OCC	·	2	-2	3	4	·
COc1ccc(CCNC(=O)Cc2ccc(OC)c(OC)c2)cc1OC	-4	9	-3	1	5	·
O=C(CCCN1CCN(c2ccccc2)CC1)c1ccc(F)cc1	·	-8	0	·	·	·
O=C(/C=C/c1ccco1)NC(=S)Nc1cccc(-c2nc3ccccc3o2)c1	12	31*	-1	2	5	-5
COCC1CCN(C(=O)c2ccc3nc(Cc4cccc(Cl)c4)oc3c2)CC1	·	-1	-5	·	·	·
CC(=O)/C=C\c1cn(-c2ncc(C(F)(F)F)cc2Cl)c2ccccc12	0	-7	-5	4	-8	·
Cc1ccccc1NC(=O)c1ccc(NS(=O)(=O)c2cc(C(C)(C)C)cc(C)c2C)cc1	7	41*	-1	1	13	26
COc1cc(C2C(C(=O)c3ccc(C)o3)=C(O)C(=O)N2c2cc(C)on2)cc(OC)c1OC (centres undefined)	3	4	2	0	5	·
SMILES	PP1 inh	NadD block	Exocytosis inh	GRK2 aptamer HTS	B2AR ag	NadD inh conf
COc1ccc2oc(=O)c(-c3csc(Nc4cccc(O)c4)n3)cc2c1	1	35*	8	1	17	59*
COc1cc(OC)cc(-c2c(-c3cccs3)c3cc(-c4ccn[nH]4)ccc3n2C)c1	5	38*	7	8	8	20
COC(=O)C1=C(CS(=O)(=O)c2ccc(OC)c(OC)c2)NC(=O)NC1c1ccc(O)c(OC)c1 (centres undefined)	-1	1	-4	7	0	·
O=S(=O)(c1ccc(SCCOc2ccc(Cl)cc2)nc1)N1CCCC1	2	7	2	2	-12	·
N#Cc1ccccc1Cn1cc(/C=N/Nc2ccc([N+](=O)[O-])cn2)c2ccccc21	1	32*	0	0	-105	5
Cc1ccc(-c2cccc(C3CC=CC4C3C(=O)N(Cc3ccccc3)C4c3ccc4ccccc4c3)c2)cc1 (centres undefined)	10	34*	-8	0	1	4
COc1cccc(-c2cc(C(=O)O)no2)c1	-5	3	1	0	2	·
CCCn1cc(SCC(=O)NCc2ccco2)c2ccccc21	-4	-6	0	0	-3	·
COc1ccc(CC(N)c2csc(NC(=O)Nc3ccccc3C(C)(C)C)n2)cc1 (centres undefined)	·	10	16	·	·	·
COc1ccc(/C=C2/SC(=O)N(CCC(=O)Nc3ccc(S(=O)(=O)Nc4nccs4)cc3)C2=O)cc1	6	69*	1	2	5	49*
Cc1ccc([N+](=O)[O-])cc1N=Nc1c(C)[nH]n(C(N)=S)c1=O	-4	6	-3	0	3	·
O=S(=O)(NCc1ccccc1Cl)c1cccs1	0	-7	1	0	4	·
Cc1ccc(-c2cc(-c3ccccc3)c(C#N)c(N)n2)o1	3	41*	-1	3	-20	48
Cc1nn(-c2ccccc2)c(C)c1/C=N/NC(=O)CSc1nc2ccccc2c(=O)n1-c1ccc(Br)cc1	1	30*	-1	0	0	3
COc1ccc(C2SCC(=O)N2C)cc1 (centres undefined)	-3	-3	-2	1	7	·
O=C1NC[C@@H](CCCCN2C[C@H](Cc3ccc(O)cc3)N(CCC3CCCCC3)C(=O)C2=O)N(CC2CCCCC2)C1=O	·	44*	0	·	·	47*
Cc1ncc(CO)c2c1Oc1nc(-c3ccccc3)nc(SCC(=O)Nc3cccc(O)c3)c1C2	-1	43*	44	0	5	39*
